Bioassay records from PubChem.
The list is not random: actives were taken first. Their share in the collection is about 0.95%.
LmPK inh = blocks Leishmania mexicana pyruvate kinase activity. Q27686. purified LmPK, Kinase-Glo ATP luminescence, 1 h. Potency, µM (titrated, usually from 57.5 µM), for inactives: at the highest dose activity change, negative = inhibition, usual class: inhibitors. 0.37% of 290,000 active
Target sequence (Q27686 whole entry, looked up): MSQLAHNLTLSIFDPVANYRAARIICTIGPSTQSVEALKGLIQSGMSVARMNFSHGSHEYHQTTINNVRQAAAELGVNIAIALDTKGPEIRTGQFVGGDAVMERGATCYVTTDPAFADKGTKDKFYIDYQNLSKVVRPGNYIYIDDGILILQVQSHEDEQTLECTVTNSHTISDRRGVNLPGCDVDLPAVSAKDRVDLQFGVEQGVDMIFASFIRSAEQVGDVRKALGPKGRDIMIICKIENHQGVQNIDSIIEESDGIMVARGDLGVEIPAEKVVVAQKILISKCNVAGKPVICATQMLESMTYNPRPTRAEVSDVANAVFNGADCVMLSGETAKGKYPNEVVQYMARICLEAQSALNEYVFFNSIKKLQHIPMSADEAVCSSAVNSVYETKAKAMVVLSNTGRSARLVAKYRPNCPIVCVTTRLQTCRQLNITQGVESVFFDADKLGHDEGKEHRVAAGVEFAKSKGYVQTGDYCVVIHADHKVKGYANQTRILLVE
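0.1 nM LmPK, 0.5 mM PEP, 0.1 mM ADP; 50 mM imidazole pH 7.2, 7 mM MgCl2, 50 mM KCl; 1 h RT. Kinase-Glo luminescence readout, normalized to no-enzyme (full inhibition) and uninhibited wells.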
RE007 growth inh = less growth of the S. pombe RE007 Vpr strain; S. pombe RE007 Vpr strain, BacTiter-Glo ATP luminescence, 24 h; Potency, µM (titrated, usually from 92.2 µM), inactives show top-dose activity change, negative = less growth, hits mostly inhibitors; 0.21% of 360,000 active; AID 651644; active = well fitted falling curve with a large enough effect; inconclusive = small, poorly fitted or top-dose-only effect; inactive = no such curve, though single readings can be large or run the other way; also: nearly all actives have a fitted effect of over 50% in size
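Fission yeast RE007 carrying one integrated HIV-1 vpr copy, seeded at OD 0.01 in PMG+AL medium with 23 nL pinned compound. Grown 24 h at 30 degrees; viability read by BacTiter-Glo luminescence after 5 min.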
TbPYK inhibitor = blocks Trypanosoma brucei pyruvate kinase | AID 624173 | Potency, µM (top dose mostly 76.8 µM), inactives show top-dose activity, negative = inhibition, most hits filed as inhibitors | 0.12% of 410,000 active | TbPYK enzyme, Kinase-Glo Plus ATP luminescence, 45 min; also: nearly all actives have a fitted effect of over 50% in size
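Enzyme and substrate buffer are dispensed first and compound is pin-transferred. ADP at 130 uM final then starts the reaction, which runs 45 min at room temperature. Detection reagent is added for 10 min before luminescence is imaged.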
FBPA Giardia inh = Giardia lamblia aldolase inhibition | AID 2451 | Potency, µM (doses to about 59.6 µM), inactives show top-dose activity, negative = inhibition, usual class: inhibitors | purified Giardia FBPA | 0.71% of 290,000 active; also: nearly all actives have a fitted effect of over 55% in size
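40 nM FBPA preincubated 10 min at RT with compound (up to 57.5 uM final), then substrate plus GAPDH/TPI/NAD/arsenate coupling and diaphorase/resazurin added. Fluorescence read after 20 min at RT, 525/598 nm.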
Starred values were filed as active, the others as inactive; u = inconclusive; x = no result given; ! = a repeat was not active; [ ] = another dose, or the depositor's remark. Unless noted, calls follow the shape of the dose curve; as a rule, active = well fitted curve in the direction sought with a large enough effect; inconclusive = small, poorly fitted or top-dose-only effect, or another doubt; inactive = no such curve, though single readings can be large; an effect the other way counts as inactive or inconclusive. % is scaled to controls: 0 for no effect and ±100 for the full control effect; potency is read from the fitted curve at half-maximal effect.

SMILES	LmPK inh	RE007 growth inh	TbPYK inhibitor	FBPA Giardia inh
CN(C)C(=O)c1ccc(N=Nc2c(O)c3ccccc3[nH]c2=O)cc1	x	18µM*	-29%	x
CCCCn1c(C)cc2c(c1=O)C1O[C@](CCCC)(Cc3cc(C#N)ccc31)O2	-1%[11.5 µM]	x	x	-6%[12.9 µM]
CC(=O)OC1C(=O)OCC23CCC4(C)OC4C2OC2CC(OC(=O)C=CC=CC(=O)OCCC1C)C3(C)C21CO1 (stereo unspecified)	x	5.6µM*	0%	x
COCC1=C(C(=O)OC(C)OC(=O)OC(C)C)N2C(=O)C(NC(=O)/C(=N\OC)c3csc(N)n3)C2SC1 (stereo unspecified)	x	x	-3%	x
Cc1nc2ccc(Cl)cc2nc(C)/c1=N\O	1%	-15%	0%	14µM*
COc1c2c(c(C(=O)/C=C/C(C)=C/c3ccccc3)c3c1OCO3)CCN(C)C2	x	x	x	0%
c1ccc(CNc2ncnc3ccc(-c4ccc5c(c4)OCO5)cc23)cc1	x	x	x	1%
CC(C)NC(=O)[C@H](CSCc1ccccc1)N1Cc2ccccc2C1=O	2%	0%	-13%	6%
Cc1ccc(C)c(NC(=O)CSc2nnc(CNC(=O)c3ccccc3)n2-c2ccccc2)c1	x	x	-4%	x
COc1ccc2nc(NC(=O)c3cccs3)sc2c1	13µM*	u	4%	2%
CCCOc1ccc(C(=O)CCN2CCCCC2)cc1	3%	18µM*	3%	-4%
O=C(C1CCCN(Cc2ccccc2F)C1)N1CCCC1 (stereo unspecified)	-4%	-3%	1%	-20%
COC(=O)C1=C(C)NC(=O)/C1=C\c1cc(C)n(-c2ccccc2C)c1C	0%	16µM*	-1%	-24%
NC1(C(=O)O)CC(C(=O)O)C1 (stereo unspecified)	x	x	x	5.6µM*!
O=C(CCN1CCN(C(=O)c2ccccc2)CC1)c1ccc(Br)cc1	-2%	28µM*	0%	-6%
c1ccc(-c2ccccc2OCCCN2CCCC2)cc1	-1%	-6%	3%	-18%
Fc1ccccc1-c1nc(-c2ccccc2)no1	11µM*	u	-12%	4%
C=CCOC(=O)[C@H](O)[C@@H](O)C(=O)OCC=C	x	x	x	-1%
Cc1cccc(C)c1NC(=O)CC12CCCN1CCC2	x	x	3%	x
Cc1ccccc1CSCC1Nc2ccc(C(=O)NCCc3ccccc3)cc2NC1=O (stereo unspecified)	x	32µM*	u	x
CC(C)NC[C@H](O)c1ccc(O)c(O)c1	x	9%[18.4 µM]	-7%	10µM*!
O=c1ccn(-c2cccc(C(F)(F)F)c2)nc1-c1ccn(-c2ccccc2F)n1	8%	-4%	-7%	16µM*
C=CCC(C)(Nc1ccccc1)C(=O)OCC (stereo unspecified)	x	x	x	4%
COc1ccc(C(=O)NC(=S)NNC(=O)c2cccnc2)cc1	-2%	-4%	-16%	-23%
CCc1ccn2cc(-c3ccc4c(c3)OCO4)nc2c1	14µM*	u	u	u
SMILES	LmPK inh	RE007 growth inh	TbPYK inhibitor	FBPA Giardia inh
COc1ccc(S(=O)(=O)N(CCc2ccccc2)CC(=O)Nc2cc(C)cc(C)c2)cc1OC	x	x	-3%	x
C[C@@H]1CCCCO[C@H](CN(C)C(=O)Nc2cccc3ccccc23)[C@@H](C)CN([C@H](C)CO)C(=O)c2cc(N(C)C)ccc2O1	x	-38%	11µM*	x
COc1ccc(-c2n[nH]c(=S)n2-c2ccc(C)cc2C)cc1	-2%	7%	18µM*	19%
C/C(=N/Nc1ccc(C(=O)O)cc1)c1ccc(O)c(O)c1O	-11%	8%	-16%	7.1µM*
Cc1ccc(N/N=C/c2c(C)c(C#N)c(=O)n(C)c2O)cc1C	2%	-7%	-18%	13µM*
Cc1csc(NC(=O)c2ccoc2C)n1	16µM*	u	u	2%
C=CCn1c(CSc2nnc(-c3ccccc3)n2C)n[nH]c1=S	-5%	5%	-23%	u
CCCCCC/C=C/c1ccc(OC)c(C2C3C=CCC(C)C3C(=O)N2Cc2ccccc2)c1 (stereo unspecified)	x	x	x	1%
COC(=O)C/C=C\[C@@H](C)[C@@H](/C=N\OC[C@@H]1O[C@H](c2ccccc2)C=C[C@@H]1Oc1ccc(OC)cc1)OC	x	x	x	-3%[12.9 µM]
CCc1ccc(/C=N/NC(=O)c2ccccn2)cc1	13µM*	-27%	-27%	-21%
O=c1c(-c2ccc(F)cc2)nc2cnc(N3CCOCC3)nc2n1C1CC1	x	x	x	-2%
C=CC(C1=CC(=O)C(OC)=CC1=O)c1ccc(OC)cc1 (stereo unspecified)	x	x	x	20µM*
CN=c1scc(C)n1/N=C/c1ccc(O)c(O)c1O	u	u	u	3.2µM*
Cc1nn(-c2ccc(N3CCCC3)nn2)c(C)c1CCC(=O)N1CCN(c2ccc(F)cc2)CC1	x	x	2%	x
Cc1nn(-c2nc3ccccc3[nH]2)c(N)c1-c1ccccc1	-15%	28µM*	1%	0%
COCCN1C(=O)N[C@@H](c2cccc(C(F)(F)F)c2)C(C(C)=O)=C1C	x	x	x	5%
Cc1ccc2c(c1)CC1(CN2C)C(=O)OC(C)(C)OC1=O	16µM*	-11%	-2%	u
CC1CCC2C(=O)N3C(CCC(C)[C@H]3c3cccc(N4CCCC4=O)c3)C(=O)N2C1c1cccc(N2CCCC2=O)c1 (stereo partly specified)	x	x	x	-2%[12.9 µM]
CCOC(=O)C(=O)Nc1cc(C)on1	16µM*	5%	3%	5%
CCOC(=O)c1c(C)nc2c(c1-c1cc(OC)ccc1OC)C(=O)c1ccccc1-2	0%	14%[3.69 µM]	x	-5%
CC(=O)Nc1cccc(/C(C)=N/NC(=S)NC(C)C)c1	0%	-7%	-3%	-10%
N#C/C(C(N)=O)=c1/ccc2c(c1)N1C3=C(CCCC3)CC3CCCCC31N=2 (stereo unspecified)	7.9µM*	-22%	u	-16%
CCOC(=O)c1c(C)[nH]c(O)c1C=Nc1ccccc1	-2%	7%	-12%	-15%
Nc1ncnc2c1ncn2[C@@H]1O[C@H](COP(=O)(O)OP(=O)(O)OP(=O)(O)O)[C@@H](O)[C@H]1O	x	3.2µM*	-20%	x
COc1ccc(-c2cc(OC(=O)c3ccccc3Cl)c3c(C)oc(C)c3c(=O)c2)cc1OC	x	x	-12%	x
SMILES	LmPK inh	RE007 growth inh	TbPYK inhibitor	FBPA Giardia inh
CCNc1ccccc1CP(=O)(c1ccccc1)c1ccccc1O (stereo unspecified)	6%	-19%	-24%	1.8µM*
COc1ccc2nc(NC(=O)Nc3ccccc3OC)sc2c1	1%	-5%	-2%	4%
Cc1ccc(C=C2C(=O)c3ccccc3C2=O)o1	4.5µM*	-3%	u	4%
COc1cc(/C=N/n2c(C3CCCCC3)n[nH]c2=S)cc(Br)c1O	-26%	4%	7.9µM*	-4%
Cc1cccc(N2CCN(S(=O)(=O)c3cn(C)c(C)n3)CC2)c1C	x	x	-2%	x
COc1ccc(OC[C@@H](CO)OC)cc1	x	x	x	-1%[12.9 µM]
